Each structure is given as a SMILES string. Results filed as inconclusive are left out. Where a call stands in place of a potency, no number is given. Calls of active or inactive are those of the source. Calls follow the shape of the full dose curve.

The target in one experiment is Acetylcholinesterase (Homo sapiens) (UniProt P22303). The experiment is described as follows: Acetylcholinesterase (AChE) small molecule antagonists: enzyme-based qHTS assay (AID 1347397). Also: nearly all actives have a fitted effect of over 55% in size. The note with it: Potency: AChE enzyme activity inhibition; outcome: AChE enzyme activity inhibition; series mostly up to 115 µM. The method, boiled down: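 Compound or DMSO vehicle was pin-transferred onto recombinant human AChE (50 mU/mL as dispensed) and left 30 min at room temperature. Acetylthiocholine with DTNB then started the reaction, read colorimetrically 10 min later.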
Sequence of Acetylcholinesterase (Homo sapiens) (P22303 whole entry, looked up): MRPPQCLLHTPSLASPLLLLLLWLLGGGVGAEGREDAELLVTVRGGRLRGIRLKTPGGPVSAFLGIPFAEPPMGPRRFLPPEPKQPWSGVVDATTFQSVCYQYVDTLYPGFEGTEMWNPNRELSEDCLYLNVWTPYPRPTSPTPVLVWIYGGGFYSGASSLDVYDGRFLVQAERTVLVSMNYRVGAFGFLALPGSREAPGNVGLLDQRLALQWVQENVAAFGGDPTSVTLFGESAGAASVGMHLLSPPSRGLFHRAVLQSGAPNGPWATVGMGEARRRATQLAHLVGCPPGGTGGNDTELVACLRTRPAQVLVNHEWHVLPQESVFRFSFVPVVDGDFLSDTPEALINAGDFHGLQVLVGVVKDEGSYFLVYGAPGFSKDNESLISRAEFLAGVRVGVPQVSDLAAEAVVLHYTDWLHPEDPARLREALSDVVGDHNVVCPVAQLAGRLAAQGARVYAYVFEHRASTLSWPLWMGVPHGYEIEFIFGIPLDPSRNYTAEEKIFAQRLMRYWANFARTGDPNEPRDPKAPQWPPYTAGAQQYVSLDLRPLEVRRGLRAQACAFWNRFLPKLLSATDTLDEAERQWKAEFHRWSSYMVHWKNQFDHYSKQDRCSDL
A general note: Quantitative high-throughput screening tests each substance at several concentrations.
Regarding `CCCCCCCCCCCCN(CCCCCCCCCCCC)CCCCCCCCCCCC`, the Potency result is “inactive”. Same read-out and setting: the result for `C=CC(=O)OCCOCC(CC)(COCCOC(=O)C=C)COCCOC(=O)C=C` reads “inactive”; that for `Cc1cn[nH]c1`, “inactive”. With `O=C(NN1CCCC1)NS(=O)(=O)c1ccc(Cl)cc1`, the Potency result was “inactive”. Still for that read-out and setting: the result for `CC/C=C\CCCCO` reads “inactive”; that for `CC(=O)OCC(=O)[C@@]1(OC(C)=O)[C@@H](C)C[C@H]2[C@@H]3C[C@H](F)C4=CC(=O)C=C[C@]4(C)[C@@]3(F)[C@@H](O)C[C@@]21C`, “inactive”; that for `O=C1CCCN1C1CCCCC1`, “inactive”. For `COC(=O)C1CC(=O)C(C(=O)OC)CC1=O` (stereo unspecified), the activity change, negative = inhibition is 0.472% [at 10.5 µM] (inactive). For `CN(C)C(=O)Nc1ccc(Oc2ccc(Cl)cc2)cc1`, the Potency result was “inactive”. Turning to `CC1(C)[C@@H](O)CC[C@]2(C)[C@H]3C(=O)C=C4[C@@H]5C[C@@](C)(C(=O)O)CC[C@]5(C)CC[C@@]4(C)[C@]3(C)CC[C@@H]12`, the Potency result is “inactive”. Still for that read-out and setting: the result for `Cc1cccc(N(C)C)c1` reads “inactive”; that for `CCCc1ccc(N)cc1`, “inactive”. On the same count and under the same terms, the result for `Cc1nc(-c2ccc3c(c2)CCN(CCC2CCC(NC(=O)/C=C/c4ccc(F)cc4)CC2)CC3)no1` (stereo unspecified) reads “inactive”.

As to `OCCN1CCOCC1`, the Potency entry was “inactive”. For `CCCCCCCCCCCCCC=O`, the activity change, negative = inhibition is 0.138% [at 10.5 µM] (inactive). Regarding `O=S1(=O)CCCC1`, the Potency result is “inactive”.

In the case of `CN(Cc1ccc(C(C)(C)C)cc1)Cc1cccc2ccccc12`, the Potency result was “inactive”.

The target is the same in a further experiment. The experiment is described as follows: Acetylcholinesterase (AChE) small molecule antagonists: fluorescence cell-based qHTS assay (AID 1347398). Also: nearly all actives have a fitted effect of over 50% in size. The note with it: SH-SY5Y cells; Potency: AChE activity; outcome: AChE activity; series mostly up to 115 µM. The method, boiled down:
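Using neuroblastoma SH-SY5Y cells as the enzyme source, test chemicals are preincubated 30 min at 37 C; AChE-driven acetylthiocholine cleavage is then quantified by thiocholine-dependent Thiolite Green fluorescence after 40 min at room temperature.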
On to `O=C(/N=N/C(=O)OCc1ccccc1)OCc1ccccc1`, for which the Potency result was “inactive”. Take `CCO[Si](C)(OCC)OCC`: the Potency result was “inactive”. On the same count and under the same terms, the result for `CN(C)CCN(C)CCO` reads “inactive”; that for `CCCC(=O)OCC`, “inactive”; that for `CC(=O)S[C@@H]1CC2=CC(=O)CC[C@]2(C)[C@H]2CC[C@@]3(C)[C@@H](CC[C@@]34CCC(=O)O4)[C@H]12`, “inactive”. `COC(C)=O`: the Potency result is “inactive”. Consider `COC(=O)C1=C(C)NC(C)=C(C(=O)OC(C)(C)CN(C)CCC(c2ccccc2)c2ccccc2)C1c1cccc([N+](=O)[O-])c1` (stereo unspecified), for which the Potency result was “inactive”. On the same count and under the same terms, the result for `CCC(CC)CO` reads “inactive”; that for `C[C@@H](O)[C@H]1C(=O)N2C(C(=O)O)=C([C@H]3CCCO3)S[C@H]12`, “inactive”; that for `COC(OC)(C(=O)c1ccccc1)c1ccccc1`, “inactive”. Consider `CCCCCc1ccco1`, for which the Potency entry was “inactive”.

In the case of `OCCCO`, the Potency result is “inactive”. Same read-out and setting: the result for `Nc1cc(C(=O)O)c(O)c(S(=O)(=O)O)c1` reads “inactive”; that for `CCN(CC)CC`, “inactive”. As for `O=C(Oc1cccc2cccnc12)c1ccccc1`, the Potency entry is “inactive”. As to `O=C(O)CNC(=O)CNC(=O)CNC(=O)CSC(=O)c1ccccc1`, the Potency entry is “inactive”. As to `O=C1CC[C@@H](C(=O)O)N1`, the Potency result is “inactive”. In the case of `CC(=O)c1cnccn1`, the Potency entry was “inactive”. For the compound `C[C@@H](O)[C@H](N)C(=O)O`, the activity change, negative = inhibition is 4.69% [at 23.8 µM] (inactive).

For `FC1(F)C(F)(F)C(F)(F)C2(F)C(F)(C1(F)F)C(F)(F)C(F)(F)C1(F)C(F)(F)C(F)(F)C(F)(F)C(F)(F)C12F` (stereo unspecified), the Potency entry is “inactive”. On the same count and under the same terms, under `C=C(C)C(=O)OCCOCCOC(=O)C(=C)C` stands “inactive”; under `CNC(=O)c1cnn(-c2nc(N)c3ncn([C@@H]4O[C@H](CO)[C@@H](O)[C@H]4O)c3n2)c1`, “inactive”.

In the case of `CCCCCCCCCCCCN(CCCCCCCCCCCC)CCCCCCCCCCCC`, the Potency result was “inactive”. On the same count and under the same terms, the result for `C=CC(=O)OCCOCC(CC)(COCCOC(=O)C=C)COCCOC(=O)C=C` reads “inactive”. For `Cc1cn[nH]c1`, the Potency entry is “inactive”.

For `O=C(NN1CCCC1)NS(=O)(=O)c1ccc(Cl)cc1`, the Potency result is “inactive”. Still for that read-out and setting: the result for `CC/C=C\CCCCO` reads “inactive”; that for `CC(=O)OCC(=O)[C@@]1(OC(C)=O)[C@@H](C)C[C@H]2[C@@H]3C[C@H](F)C4=CC(=O)C=C[C@]4(C)[C@@]3(F)[C@@H](O)C[C@@]21C`, “inactive”.

On to `O=C1CCCN1C1CCCCC1`, for which the Potency entry was “inactive”.

Take `COC(=O)C1CC(=O)C(C(=O)OC)CC1=O` (stereo unspecified): the activity change, negative = inhibition is 1.15% [at 10.5 µM] (inactive). In the case of `CN(C)C(=O)Nc1ccc(Oc2ccc(Cl)cc2)cc1`, the Potency entry is “inactive”.

For the compound `CC1(C)[C@@H](O)CC[C@]2(C)[C@H]3C(=O)C=C4[C@@H]5C[C@@](C)(C(=O)O)CC[C@]5(C)CC[C@@]4(C)[C@]3(C)CC[C@@H]12`, the Potency entry is “inactive”. Take `Cc1cccc(N(C)C)c1`: the Potency entry is “inactive”.

For `CCCc1ccc(N)cc1`, the Potency result was “inactive”. As to `Cc1nc(-c2ccc3c(c2)CCN(CCC2CCC(NC(=O)/C=C/c4ccc(F)cc4)CC2)CC3)no1` (stereo unspecified), the Potency entry was “inactive”. Same read-out and setting: the result for `OCCN1CCOCC1` reads “inactive”. In the case of `CCCCCCCCCCCCCC=O`, the activity change, negative = inhibition was 1.81% [at 10.5 µM] (inactive). Regarding `O=S1(=O)CCCC1`, the Potency result was “inactive”. On the same count and under the same terms, under `CN(Cc1ccc(C(C)(C)C)cc1)Cc1cccc2ccccc12` stands “inactive”.
